The full ranking holds about 140,000 sequences; the median of “enrichment ratio after two sorts for PhoP signalling” is about 0, and the highest 2% start at about 11. For the sample, the highest values were picked, then their nearest neighbours and some sequences at random.
B1: PhoQ; a variant is named by its letters at X, in order, P23837 (parent)
chain: MKKLLRLFFPLSLRVRFLLATAAVVLVLSLAYGMVALIGYSVSFDKTTFRLLRGESNLFYTLAKWENNKLHVELPENIDKQSPTMTLIYDENGQLLWAQRDVPWLMKMIQPDWLKSNGFHEIEADVNDTSLLLSGDHSIQQQLQEVREDDDDAEMTHSVAVNVYPATSRMPKLTIVVVDTIPVELKSSYMVWSWFIYVLSANLLLVIPLLWVAAWWSLRPIEALAKEVRELEEHNRELLNPATTRELTSLVRNLNRLLKSERERYDKYRTTLTDLTHSLKTPLXXLQXXLRSLRSEKMSVSDAEPVMLEQISRISQQIGYYLHRASMRGGTLLSRELHPVAPLLDNLTSALNKVYQRKGVNISLDISPEISFVGEQNDFVEVMGNVLDNACKYCLEFVEISARQTDEHLYIVVEDDGPGIPLSKREVIFDRGQRVDTLRPGQGVGLAVAREITEQYEGKIVAGESMLGGARMEVIFGRQHSAPKDE

Variants of: B1
Assay: enrichment ratio after two sorts for PhoP signalling (ratio (wild type AVST 3.29)); higher = more functional
Settings: with PhoP (E. coli)

Row | Variant | enrichment ratio
1 | ERYW | ≤ 0.25
2 | TEFV | 8.47
3 | FYGK | ≤ 0.25
4 | FRYA | ≤ 0.25
5 | WKER | ≤ 0.25
6 | FREH | ≤ 0.25
7 | EDQF | ≤ 0.25
8 | PKWA | ≤ 0.25
9 | MNPT | ≤ 0.25
10 | WRCA | ≤ 0.25
11 | GWPN | ≤ 0.25
12 | AETF | 9.37
13 | AESK | ≤ 0.25
14 | AETE | 8.78
15 | AERM | ≤ 0.25
16 | AEVM | 46.8
17 | AETS | 20.8
18 | AEGM | ≤ 0.25
19 | AEDV | ≤ 0.25
20 | AEHF | ≤ 0.25
21 | AETM | ≤ 0.25
22 | AETV | 22.9
23 | AESF | 14.8
24 | RWWL | ≤ 0.25
25 | RSVA | ≤ 0.25

Row | Variant | enrichment ratio
26 | ECQN | ≤ 0.25
27 | VEAF | ≤ 0.25
28 | AEFW | ≤ 0.25
29 | AKQC | ≤ 0.25
30 | AETQ | ≤ 0.25
31 | AEKS | ≤ 0.25
32 | AESC | 32.1
33 | AEEL | ≤ 0.25
34 | AEVL | 17.5
35 | AEPC | ≤ 0.25
36 | AEQC | 16
37 | AERL | ≤ 0.25
38 | AETW | 11.3
39 | AQQC | ≤ 0.25
40 | YVCN | ≤ 0.25
41 | DGHV | ≤ 0.25
42 | VIEF | ≤ 0.25
43 | WKPN | ≤ 0.25
44 | EKAV | ≤ 0.25
45 | STCA | 7.48
46 | STCK | 12.3
47 | STCE | 13.1
48 | STPM | 15.9
49 | STHE | ≤ 0.25
50 | SPPM | ≤ 0.25

Row | Variant | enrichment ratio
51 | STCI | 12.3
52 | STCS | 10.8
53 | SRPM | ≤ 0.25
54 | SRCK | ≤ 0.25
55 | YTCK | ≤ 0.25
56 | YTCE | ≤ 0.25
57 | TPLS | ≤ 0.25
58 | QDRE | ≤ 0.25
59 | ICDP | ≤ 0.25
60 | QAMT | ≤ 0.25
61 | QYWL | ≤ 0.25
62 | FCIR | ≤ 0.25
63 | RNQK | ≤ 0.25
64 | LNAP | ≤ 0.25
65 | THWI | ≤ 0.25
66 | YKPH | ≤ 0.25
67 | VKLF | ≤ 0.25
68 | AGWK | ≤ 0.25
69 | NRMH | ≤ 0.25
70 | VECH | 24.1
71 | GMMH | ≤ 0.25
72 | VFCH | ≤ 0.25
73 | HRMH | ≤ 0.25
74 | HECF | ≤ 0.25
75 | GMCH | 16.1

Row | Variant | enrichment ratio
76 | GNCH | 3.45
77 | TCCH | 7.95
78 | TEMH | 134
79 | HECI | 6.73
80 | HECH | 12.7
81 | GFPY | ≤ 0.25
82 | DYYD | ≤ 0.25
83 | EPTC | ≤ 0.25
84 | QQYH | ≤ 0.25
85 | QHTA | ≤ 0.25
86 | ETDE | ≤ 0.25
87 | NECH | 18
88 | HPCH | ≤ 0.25
89 | QECH | ≤ 0.25
90 | MFCH | ≤ 0.25
91 | YWCH | ≤ 0.25
92 | MECH | 56.6
93 | DMCH | ≤ 0.25
94 | TECH | 27.7
95 | HVCH | ≤ 0.25
96 | FIVW | ≤ 0.25
97 | MRRQ | ≤ 0.25
98 | KFHY | ≤ 0.25
99 | FGDH | ≤ 0.25
100 | EQSM | ≤ 0.25

Row | Variant | enrichment ratio
101 | YMLV | 0.756
102 | NWGV | ≤ 0.25
103 | AFIT | ≤ 0.25
104 | IIPL | ≤ 0.25
105 | GIGW | 16
106 | GIAH | 22.5
107 | GNGW | ≤ 0.25
108 | GIMM | 17.3
109 | GITM | 10.3
110 | GNAH | ≤ 0.25
111 | GITH | ≤ 0.25
112 | GNMM | 0.333
113 | GIHW | ≤ 0.25
114 | GIWM | ≤ 0.25
115 | GIGM | 36.1
116 | GIYM | ≤ 0.25
117 | RCKT | ≤ 0.25
118 | KSCR | ≤ 0.25
119 | YPKK | ≤ 0.25
120 | TDMP | ≤ 0.25
121 | PKYN | ≤ 0.25
122 | IVYH | ≤ 0.25
123 | QMPA | ≤ 0.25
124 | LKRS | ≤ 0.25
125 | KQPM | ≤ 0.25

Row | Variant | enrichment ratio
126 | RNQP | ≤ 0.25
127 | WSPR | ≤ 0.25
128 | NEWG | ≤ 0.25
129 | IPQP | ≤ 0.25
130 | MNPP | ≤ 0.25
131 | CSHW | ≤ 0.25
132 | PKLP | 0.31
133 | FDCK | ≤ 0.25
134 | KLPV | ≤ 0.25
135 | GILT | 3.61
136 | GIGG | ≤ 0.25
137 | GNMT | ≤ 0.25
138 | GIHF | ≤ 0.25
139 | GIMQ | 11.4
140 | GIGQ | ≤ 0.25
141 | GISA | 13
142 | GNTF | ≤ 0.25
143 | GISR | ≤ 0.25
144 | GIMT | 12.6
145 | GNSA | 2.7
146 | GITF | 18.4
147 | WKTM | ≤ 0.25
148 | RKLH | ≤ 0.25
149 | GFLH | ≤ 0.25
150 | TNCW | ≤ 0.25

Row | Variant | enrichment ratio
151 | LAHQ | ≤ 0.25
152 | MIEG | ≤ 0.25
153 | RYNY | ≤ 0.25
154 | GTMC | ≤ 0.25
155 | WIVV | ≤ 0.25
156 | GIMC | 17.3
157 | GNAW | ≤ 0.25
158 | GILR | 12.2
159 | GITD | ≤ 0.25
160 | GNVV | 5.22
161 | GIVV | 11.3
162 | GNMC | ≤ 0.25
163 | GNLR | ≤ 0.25
164 | GIAW | 21.6
165 | GYLR | ≤ 0.25
166 | MDVY | ≤ 0.25
167 | LSLS | ≤ 0.25
168 | IAET | ≤ 0.25
169 | ECYK | ≤ 0.25
170 | KLTV | ≤ 0.25
171 | LQYA | ≤ 0.25
172 | LGNN | ≤ 0.25
173 | QGIH | ≤ 0.25
174 | EKVT | ≤ 0.25
175 | YIEP | ≤ 0.25

Row | Variant | enrichment ratio
176 | HLIK | ≤ 0.25
177 | GILG | 12.3
178 | GITI | 5.68
179 | GNSS | 5.64
180 | GNAG | 0.269
181 | GNLG | 5.07
182 | GITK | 16
183 | GITG | 2.48
184 | GISK | 4.87
185 | GISS | 13.5
186 | GIMG | 8.1
187 | GIAG | 15.6
188 | GNTK | ≤ 0.25
189 | RNAN | ≤ 0.25
190 | KNTS | ≤ 0.25
191 | TMDQ | ≤ 0.25
192 | AWAD | ≤ 0.25
193 | RVNY | ≤ 0.25
194 | YHMP | ≤ 0.25
195 | AFVI | ≤ 0.25
